Only some compounds are listed: those with a hit (about 19% of all), similar ones and a draw of the others.
Shiga inhibitor – blocks Shiga toxin action in Vero cells. Vero cells, Shiga toxin protein synthesis inhibition reporter. inhibition, % at 38.7 µM. 9.2% of 290,000 active. AID 2315; in the data active = inhibition mostly above about 28%, no sharp cut-off; inactive = mostly below about 43%
Pf growth 96h – P. falciparum growth inhibition at 96 hour, primary screen for plastid delayed-death inhibitors. P. falciparum luciferase reporter growth, 96 h. Potency, µM (titrated, usually from 28.7 µM), most hits filed as inhibitors. 6.9% of 320,000 active. AID 504834
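Readout is luminescence from an integrated firefly luciferase in P. falciparum. Red cells, 2% hematocrit and 0.05% parasitemia final, were cultured with compound through two parasite generations (96 hours) at 37 C, 5% CO2.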
CHX counter – counter-screen for Shiga toxin inhibitors: cycloheximide protein synthesis inhibition | cell reporter, cycloheximide protein synthesis inhibition counterscreen | max response, % | 12% of 300,000 active; in the data active = max response mostly above about 13%, no sharp cut-off; inactive = mostly below about 14%; also: read at 38.3 µM for the half of the compounds with a filed dose
LASV entry inh – Lassa virus entry inhibition. Lassa virus pseudotype entry inhibition, cell reporter. Potency, µM (top dose mostly 37.9 µM), actives largely listed as inhibitors. 1.2% of 300,000 active; calls by dose curve; tested in HEK293 cells; also: nearly all actives have a fitted effect of over 50% in size
Pf growth 48h – P. falciparum growth inhibition at 48 hours (one generation); P. falciparum luciferase growth in erythrocytes, 48 h; Potency, µM (series often up to 28.7 µM), most hits filed as inhibitors; 5.9% of 310,000 active; AID 504832
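Erythrocytes infected with P. falciparum carrying an integrated firefly luciferase reporter (2% hematocrit, 0.1% parasitemia final) were exposed to compounds in RPMI 1640 with 0.5% Albumax at 37 C, 5% CO2. Growth inhibition was scored as reduced luminescence.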
MARV entry inh – inhibitors of Marburg virus binding or cell entry. Marburg virus pseudotyped entry inhibition, cell reporter. Potency, µM (doses to about 37.8 µM), most hits filed as inhibitors. 1.8% of 300,000 active; calls by dose curve; tested in HEK293 cells
Hits are given with their value. Unless noted, calls follow the shape of the dose curve; as a rule, active = well fitted inhibition curve with a large enough effect; inconclusive = small, poorly fitted or top-dose-only effect, or another doubt; inactive = no such curve, though single readings can be large or run the other way.

`CCO[C@@H]1OC(C(=O)N2CCN(Cc3ccccc3)CC2)=C[C@H](C)[C@H]1CCCO` gave Shiga inhibitor inactive, Pf growth 96h inconclusive, CHX counter inactive and Pf growth 48h inconclusive.
CC(=O)c1sc2c(c1OC(=O)c1ccccc1)c(=O)n(-c1ccccc1)c(=S)n2-c1ccccc1 was read as LASV entry inh inactive and MARV entry inh inactive.
`Cc1ccc(NC(=O)ON=C2CCCC2)cc1` gave Shiga inhibitor active, Pf growth 96h inactive, CHX counter 55, LASV entry inh 1.4µM, Pf growth 48h 4.7µM and MARV entry inh 10µM.
`COc1ccc(N2CC(C(=O)Nc3nnc(Cc4ccccc4)s3)CC2=O)cc1` (stereo not drawn) gave Shiga inhibitor inactive, Pf growth 96h inactive, CHX counter inactive, LASV entry inh inactive, Pf growth 48h inactive and MARV entry inh inactive.
`O=C(COC(=O)c1ccccc1[N+](=O)[O-])NNC(=O)c1cccs1` gave Shiga inhibitor inactive, Pf growth 96h inactive, CHX counter inactive, LASV entry inh inactive, Pf growth 48h inactive and MARV entry inh inactive.
For COC(=O)c1ccc(Sc2ccc(C)cc2)c(N)c1 the results were Shiga inhibitor 57, Pf growth 96h inactive, CHX counter 57, LASV entry inh inactive, Pf growth 48h inactive and MARV entry inh inactive.
For O=C(OCc1csc(-c2ccccc2)n1)c1ccccc1O the results were Shiga inhibitor 110, Pf growth 96h inactive, CHX counter 61, LASV entry inh inactive, Pf growth 48h inactive and MARV entry inh inactive.
For O=C(c1ccco1)N1CCN(Cc2ccccc2Br)CC1 the results were Shiga inhibitor 56.2, Pf growth 96h inconclusive, CHX counter 34.1 and Pf growth 48h inactive.
Screening CN(C(=O)COc1ccc(Oc2ccccc2)cc1)C1CCS(=O)(=O)C1 (stereo not drawn) returned Shiga inhibitor inactive, Pf growth 96h inactive, CHX counter inactive, LASV entry inh inactive, Pf growth 48h inactive and MARV entry inh inactive.
Cc1ccc(C2=NN(S(C)(=O)=O)C(c3ccc4nccnc4c3)C2)cc1 (stereo not drawn) was read as Shiga inhibitor 46, Pf growth 96h inactive, CHX counter 19, LASV entry inh inconclusive, Pf growth 48h inactive and MARV entry inh inactive.
For Cc1ccc(C)c(N2CCN(C(=S)Nc3ccc4nc(N5CCN(C)CC5)cc(C)c4c3)CC2)c1 the results were Shiga inhibitor inactive, Pf growth 96h inactive, CHX counter inactive and Pf growth 48h 10µM.
For Cc1nc(SCC(=O)Nc2ccc(F)cc2)c2oc3ccccc3c2n1 the results were Shiga inhibitor inactive, CHX counter inactive, LASV entry inh inactive, Pf growth 48h inactive and MARV entry inh inactive.
`CCn1c(Cc2c(C)[nH]c3ccccc23)nnc1SCC(=O)NCc1ccccc1` gave Shiga inhibitor inactive, Pf growth 96h inconclusive, CHX counter inactive, LASV entry inh inactive, Pf growth 48h inconclusive and MARV entry inh inactive.
For COc1cccc(/C=C2\SC(=S)N(CCCC(=O)Nc3cc(C)on3)C2=O)c1 the results were Shiga inhibitor inactive, Pf growth 96h inactive, CHX counter inactive, LASV entry inh inactive, Pf growth 48h inactive and MARV entry inh inactive.
Screening Cc1nc2ccc(N=NN(C)C)cc2[nH]1 returned Shiga inhibitor inactive, Pf growth 96h inactive, CHX counter inactive and Pf growth 48h inactive.
For CCc1ccccc1-n1nnnc1SCC(=O)Nc1cc(C)on1 the results were Shiga inhibitor inactive, Pf growth 96h 9.3µM, CHX counter inactive, LASV entry inh inactive, Pf growth 48h inactive and MARV entry inh inactive.
`O=C(NC1CCCC1)C1C2C=CC(C2)C1C(=O)N1CCOCC1` (stereo not drawn) gave Shiga inhibitor inactive, Pf growth 96h 9.3µM, CHX counter inactive, LASV entry inh inactive, Pf growth 48h inactive and MARV entry inh inactive.
Cn1c(-c2ccc3c(c2)OCO3)cnc1NCc1cccc(Cl)c1 was read as Shiga inhibitor inactive, Pf growth 96h inconclusive, CHX counter inactive, LASV entry inh inconclusive, Pf growth 48h inconclusive and MARV entry inh inactive.
COc1cccc(C(=O)O/N=C(\N)c2ccc([N+](=O)[O-])cc2)c1OC was read as Shiga inhibitor 76, Pf growth 96h inconclusive, CHX counter 75, LASV entry inh inconclusive, Pf growth 48h inactive and MARV entry inh inconclusive.
O=C1c2ccccc2C(=O)N1COc1ccc(S(=O)(=O)N2CCOCC2)cc1[N+](=O)[O-] was read as Shiga inhibitor inactive, Pf growth 96h inactive, CHX counter inactive, LASV entry inh inactive, Pf growth 48h inactive and MARV entry inh inactive.
CC(=O)Nc1ccc(C(=O)OCC(=O)N2CCN(C(=O)c3ccco3)CC2)cc1 was read as Pf growth 96h inactive and Pf growth 48h inactive.
For COc1ccc(-c2ccc(-c3noc(C(C)C)n3)c(OC)n2)cc1 the results were Shiga inhibitor inactive, Pf growth 96h inactive, CHX counter 40, LASV entry inh inconclusive, Pf growth 48h inactive and MARV entry inh inactive.
Screening O=C(Nc1ccc2c(c1)N(C1CCCC1)C(=O)c1ccccc1S2)c1ccccc1 returned LASV entry inh 2.82µM.
`CCOC(=O)c1ccc(N/C=C/C(=O)C(C)(C)C)cc1` gave Shiga inhibitor 90, Pf growth 96h inactive, CHX counter 50, LASV entry inh inconclusive, Pf growth 48h inactive and MARV entry inh inactive.
Screening COc1ccc(Cn2c(/C=C/c3ccccc3)nc3ccccc32)cc1 returned Shiga inhibitor 82.2, Pf growth 96h inactive, CHX counter 64.8, LASV entry inh inactive, Pf growth 48h inactive and MARV entry inh inconclusive.
Screening COC(=O)c1ccc(NC(=O)c2ccc3c(c2)OCO3)cc1 returned Shiga inhibitor 43, Pf growth 96h 15µM, CHX counter 24, LASV entry inh inactive, Pf growth 48h inactive and MARV entry inh inactive.
Screening CN(C(=O)COc1ccc(Cl)cc1Br)C1CCCCC1 returned Shiga inhibitor 71.9, Pf growth 96h inactive, CHX counter 45.3, LASV entry inh inactive, Pf growth 48h inactive and MARV entry inh inconclusive.
`CC(C)(C)C(=O)NC(=S)Nc1ccccc1C(=O)NC1CCCCC1` gave Shiga inhibitor inactive, Pf growth 96h inactive, CHX counter inactive and Pf growth 48h inactive.
Cn1c(SCCOc2ccccc2F)nc2ccccc2c1=O was read as Shiga inhibitor inactive, Pf growth 96h inactive, CHX counter inactive, LASV entry inh inactive, Pf growth 48h inconclusive and MARV entry inh 3.5µM.
For O=C(Nc1cc(NC(=O)c2ccccc2Cl)ccc1Cl)c1ccccc1 the results were LASV entry inh inactive.
For Cc1cc(C(=O)CSc2nnnn2-c2ccc(Cl)cc2)c(C)n1CC1CCCO1 (stereo not drawn) the results were Shiga inhibitor inactive, Pf growth 96h inactive, CHX counter inactive, LASV entry inh inconclusive, Pf growth 48h inactive and MARV entry inh inconclusive.

From PubChem BioAssay
